This passage reports sensor-assay potency score (higher = more potent) results from the OligoGym collection.
Note: reference of the scale not given here.

One assay has as its target OTOP1. In words: pooled miR-30 sensor sort-seq; sequence = guide strand. The settings on record: shRNA.
The sequence AAGCACAGCAGGTCGCTCTTGC displayed a sensor-assay potency score (higher = more potent) of 0.0599. The same measure, in the same setting: the result for TGATACTCTATGTTGAAGGGGT reads 0.574. Regarding TCGTCTATCCTGTAAATCCGGA, the sensor-assay potency score (higher = more potent) is -0.834. Consider AAAACTGTTGTTATGTTCCCAA, for which the sensor-assay potency score (higher = more potent) is -0.801. Consider AAACAATGTGATACTACCGCGC, for which the sensor-assay potency score (higher = more potent) was -0.348. TTCCTCAGGACTTTTCTCTTGG showed a sensor-assay potency score (higher = more potent) of 0.566. Turning to TAGAACATGATGAGTGCCGACT, the sensor-assay potency score (higher = more potent) was -0.938. The same measure, in the same setting: the result for TTGAGTTGGTGCTTTGACTCAT reads 0.454; that for TTGGTGCTTTGACTCATTGAGG, -1.32.

In turn, TTGAACTGCATCTTCTGGTGCT yielded a sensor-assay potency score (higher = more potent) of 0.911. As to TTGCAGACTGTGACCACCCGAA, the sensor-assay potency score (higher = more potent) was found to be 0.116. The sequence TTGCAGAGGAACAAGAAGGCTG showed a sensor-assay potency score (higher = more potent) of -0.195.

In the next assay the target is OTOP2. Described as above. As to conditions: shRNA.
Turning to TTGAACCTCGTAGATGATGAAG, the sensor-assay potency score (higher = more potent) is -1.6. The sequence TTCCACATGACATACAGCATGG yielded a sensor-assay potency score (higher = more potent) of -1.01. On the same count and under the same terms, the result for TTGGTGGTGAGTGTGAACATGA reads -0.459.

The sequence TTGCCAGCAGCATCATCGCAGT registered a sensor-assay potency score (higher = more potent) of -1.22.

As for TTGGTGCACAGATTCATCCACC, the sensor-assay potency score (higher = more potent) was -1.03. On the same count and under the same terms, the result for AAGCAGACAATGTTGAAGCTGT reads 0.428.

Regarding TCCACCTCCACTGTGTTGCTGA, the sensor-assay potency score (higher = more potent) is -0.748. The same measure, in the same setting: then ATCCACAGAATGACATTGCAGA, with -0.488; and TCGATGATAAACATGTTCTGGA, with 0.252. The sequence TAGAAGAGGATCCAGAGCGTTG had a sensor-assay potency score (higher = more potent) of -1.26. The sequence TAGAAATCCACCTCCACTGTGT gave a sensor-assay potency score (higher = more potent) of 0.657. Still for that read-out and setting: then TAGATGACCAGGGCCTGCCTGG, with -1.42.
